# Screening results deposited in PubChem by several laboratories.
# PrP 5UTR inh: inhibition of PrP 5' UTR reporter expression; inhibition, % (concentration not given with the values); actives 0.35% (n = 340,000); cell-based PrP 5' UTR mRNA reporter, plate reader; in the data active means inhibition above about 52%; further: 0 = median of the neutral control wells
# BJeLR lethal: kills HRASV12-expressing BJeLR cells. BJeLR (HRASV12) viability, CellTiter-Glo ATP luminescence, 48 h. inhibition, % (test concentration not listed). actives 0.17% (n = 300,000). AID 1554; in the data active means inhibition above about 50%
# PfHsp40 rescue: rescue of PfHsp40-mediated yeast toxicity; AID 504582; S. cerevisiae expressing PfHsp40, growth rescue, ATP luminescence; actives 0.68% (n = 340,000); growth rescue, % at 12.5 µM; in the data active means growth rescue above about 28%, passing the limit was not always enough;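 further: yeast W303a lacking pdr1 and pdr3 grown in galactose medium; growth measured after three days at 30 °C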
# PrPC TRFRET: cell surface PrPC inhibition, primary TR-FRET screen; TR-FRET read-out; inhibition, % at 13.8 µM; actives 0.43% (n = 370,000); P04156; in the data active means inhibition above about 24%; further: 0% = median of the test wells and 100% = reference compound wells
# Mtb FBA inh: Mtb fructose-bisphosphate aldolase inhibition. P9WQA3. inhibition, % at 1 µM. AID 588726. actives 2.3% (n = 360,000). purified M. tuberculosis FBA, fluorescence read-out;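 further: 0% = vehicle and 100% = reference inhibitor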
# Target sequence (P9WQA3 whole entry, looked up): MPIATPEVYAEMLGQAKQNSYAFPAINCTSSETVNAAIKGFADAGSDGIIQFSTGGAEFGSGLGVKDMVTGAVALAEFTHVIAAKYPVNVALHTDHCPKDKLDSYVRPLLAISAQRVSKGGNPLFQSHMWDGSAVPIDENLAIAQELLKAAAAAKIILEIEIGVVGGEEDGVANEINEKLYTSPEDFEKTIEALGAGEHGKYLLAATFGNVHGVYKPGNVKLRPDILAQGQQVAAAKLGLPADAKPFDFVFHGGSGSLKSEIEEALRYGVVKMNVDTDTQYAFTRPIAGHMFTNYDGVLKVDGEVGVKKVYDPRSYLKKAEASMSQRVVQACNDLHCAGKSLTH
# GDH-TPI counter-1: GDH-TPI coupled enzyme inhibition counter-screen | GDH-TPI coupled enzyme counterscreen, NADH absorbance | inhibition, % at 4.8 µM | actives 1.2% (n = 360,000); in the data active means inhibition above about 30%;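 further: 0% = DMSO wells and 100% = wells lacking the enzyme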
# Mtb FBA inh conf: Mtb FBA inhibition, confirmed. shares compounds with Mtb FBA inh. purified M. tuberculosis FBA, fluorescence read-out. inhibition, % at 1 µM. actives 78% (n = 5,600). AID 651616;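 further: 0% = vehicle wells and 100% = reference inhibitor wells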
# GDH-TPI counter-2: inhibits GDH-TPI coupling enzymes, flagging Mtb FBA hits. GDH-TPI coupled enzyme counterscreen, fluorescence. actives 81% (n = 5,600). inhibition, % at 1 µM. shares compounds with Mtb FBA inh; in the data active means inhibition above about 10%
# The depositor's hits bear a star; . = no result shown; + = active, no number. This is a sample that favours compounds with a hit; in the whole collection about 4.5% have one here. Unless noted, no stated cut-off is given here; in the data, active means inhibition above about 27%; inactive means the rest.
SMILES,PrP 5UTR inh,BJeLR lethal,PfHsp40 rescue,PrPC TRFRET,Mtb FBA inh,GDH-TPI counter-1,Mtb FBA inh conf,GDH-TPI counter-2
CCNC(=O)NC(=O)C(C)OC(=O)c1oc2ccc(OC)cc2c1C (stereo not given),-6,.,-1,9,44*,22,2,-5
O=C(c1cc(Cl)cc(Cl)c1)N1CCC(Oc2cccnc2)CC1,.,.,.,6,.,.,.,.
CN(Cc1cccc(F)c1)C(=O)c1ccc(S(=O)(=O)N2CCCCCC2)cc1,-16,.,1,-3,3,7,.,.
COc1ccc(-n2nc3ccc(N)cc3n2)cc1,.,.,.,-5,56*,16,54*,41*
CCOc1ccc2[nH]c3c(NCCOC)ncnc3c2c1,-24,1,2,7,71*,-1,64*,48*
Cc1c(C)c2ccc(OC(C)C(=O)N3CC[C@@]4(O)CCCC[C@H]4C3)c(C)c2oc1=O (stereo not given in full),-14,-4,0,-2,69*,9,53*,41*
COC(=O)c1ccc2nc(-c3ccccc3)c(Cc3cccc(Cl)c3)n2c1,.,.,.,-2,.,.,.,.
CC(C)N(C(=O)[C@H]1C[C@H](CC(=O)NC(C)(C)C)C(=O)N2CCc3c([nH]c4cc(-c5ccco5)ccc34)[C@]12C)C(C)C,-10,.,1,3,21,-8,.,.
O=C1NCCN(Cc2ccoc2)C1CC(=O)N(CCO)Cc1ccccc1 (stereo not given),-24,1,0,-1,1,-10,.,.
CC1(C(=O)NC2CCCCCC2)CCN1C(=O)C1(c2ccccc2)CC1 (stereo not given),.,.,.,3,2,7,.,.
Cc1ccc(N(C(=O)c2snc(C(N)=O)c2N)C(C(=O)NCC2CCCO2)c2ccc(C)o2)c(C)c1 (stereo not given),-19,1,-2,-6,23,4,.,.
N#CC(=C(O)COC(=O)CCC1CCCCC1)c1nc2ccccc2[nH]1,-17,.,1,8,0,5,.,.
COC(=O)C1=C(C)N(Cc2ccc(Cl)cc2)C(=S)NC1c1ccc(OC)cc1 (stereo not given),.,.,.,-1,.,.,.,.
CCCCOCCCNC(=O)C[C@@H]1C[C@@]2(C(=O)OCC)CCC=C2N(Cc2ccccc2)C1=O,.,.,.,-4,.,.,.,.
CN1CCCc2cc3c(C(F)(F)F)cc(=O)oc3nc21,-18,4,0,-5,30*,8,130*,111*
C=CCOc1c(CNc2cccc(C(=O)O)c2)cccc1OCC,-25,3,-1,3,25,0,.,.
COC(=O)c1sc2cnccc2c1N,-17,-9,-1,-8,110*,14,91*,85*
C(=N\n1cnnc1)/c1nc2ccccc2[nH]1,-7,-5,-1,0,74*,20,60*,49*
O=C(N/N=C/c1ccc[nH]1)c1ccccc1[N+](=O)[O-],-19,0,0,-7,1,13,.,.
COc1cccc(-c2nc(NCc3cccnc3)c3ccccc3n2)c1O,.,-3,0,-4,3,11,.,.
c1ccc(Nc2ccc3ccccc3c2)cc1,-55,.,7,-2,33*,1,145*,97*
CC(=O)Oc1ccccc1Cn1c(C)c(C(=O)NCc2cccc(Cl)c2)sc1=O,.,.,.,8,4,-8,.,.
CC(C)C/C(O)=C/c1nc2cc(Cl)ccc2oc1=O,-31,2,0,3,-3,7,.,.
CCCCC(=O)Nc1cc(N(C)C)nc2ccccc12,-18,-2,0,-1,35*,14,+,+
Cc1ccccc1-c1nc2cc(NC(=O)C3CC3)ccc2o1,-79,1,2,-4,107*,16,17,15*
SMILES,PrP 5UTR inh,BJeLR lethal,PfHsp40 rescue,PrPC TRFRET,Mtb FBA inh,GDH-TPI counter-1,Mtb FBA inh conf,GDH-TPI counter-2
C=CCN1C(=O)C(=O)N(Cc2nc3ccccc3s2)C1=O,-43,-1,-1,-6,1,-8,.,.
Cc1ccc(Cn2c(C3CCCN3c3nc(-c4ccc(F)cc4)cs3)nc3cc(C(=O)NCCCO)ccc32)cc1 (stereo not given),-15,-9,0,6,70*,9,9,5
CCNC(=S)Nc1cccc(NC(=O)c2ccccc2O)c1,9,9,1,7,37*,5,3,-4
CC(=O)c1cnc2cc(-c3ccc(C)cc3)nn2c1C,-140,1,1,-1,9,18,.,.
COc1ccccc1C(=O)NC1CCCCN(Cc2ccc(C)cc2)C1=O (stereo not given),.,.,.,17,.,.,.,.
COc1cccc2[nH]c(C(=O)NCCCN3CCCC3=O)cc12,-4,2,0,-5,59*,-1,143*,115*
C[C@@H]1O[C@@H](OCCC(=O)O)[C@H](O)C[C@H]1O,-4,.,0,-3,-1,-9,.,.
CN(C)c1ccccc1-c1cc(NC=O)c2ncc(-c3cccc(C(F)(F)F)c3)n2c1,.,.,.,-25,3,12,.,.
O=C(CCc1ccccc1)NNC(=O)c1cc(Cl)ccc1O,-14,0,6,-7,35*,9,0,-3
Cc1cc(NC(C)c2ccccc2)n2ncc(-c3ccccc3)c2n1 (stereo not given),-57,2,2,12,33*,-8,41*,30*
Cc1ccccc1N(C(=O)c1snc(C(N)=O)c1N)C(C)C(=O)NC1CCCCC1 (stereo not given),-10,-7,0,-1,32*,5,54*,37*
CCOC(=O)CCCNC(=O)O[C@@H]1CC[C@@]23CCCN2C(=O)CCC[C@H]3C1,.,.,.,5,.,.,.,.
NC(=O)C1CCN(c2oc(-c3ccc(F)cc3)nc2S(=O)(=O)c2ccccc2)CC1,-10,.,0,-7,-1,10,.,.
C/C(=N\Nc1nccnc1Cl)c1ccc(F)cc1,-36,10,0,9,0,6,.,.
Nc1cccc2[nH]c(=O)c3ccccc3c12,-10,.,0,-2,61*,18,199*,158*
COc1ccc(CNCC#Cc2ccccc2)c(OC)c1,.,.,.,-10,.,.,.,.
Cn1c(=O)c(=O)n(C)c2cc(S(=O)(=O)N3CCOCC3)ccc21,-14,4,0,-4,5,1,.,.
CC(C)Cc1ccc(CN2CCCC(NC(=O)c3cnc4ccccn4c3=O)C2)cc1 (stereo not given),-18,12,1,-1,19,7,.,.
COc1ccc(CNC(=O)C2Cc3c(-c4ccc5c(c4)OCO5)ccnc3O2)cc1OC (stereo not given),.,.,.,11,31*,8,+,+
COc1ccc(S[C@]2(C(=O)N3CCN(C(C)=O)CC3)CC(=O)N(C(=O)CCc3ccccc3)[C@@H]2c2ccc(OC)cc2)cc1,.,.,.,10,.,.,.,.
COc1cccc(C2Nc3ccccc3C(=O)N2Cc2ccccc2)c1 (stereo not given),-18,-3,1,-6,61*,-1,24,18*
